Hits are enriched below; roughly 6.9% of the tested compounds scored in any of these assays.
Beta cell apopt: blocks beta cell apoptosis; INS-1E cytokine-induced death, ATP luminescence, 48 h; percent of positive-control rescue, neutral wells zero; protection from apoptosis, % (no concentration beside the values); hit rate 0.8% among 300,000; AID 435005;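 active means Every replicate reaches about 75%, or at least half do and their mean reaches it too, limit read from the data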;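 further: 0% = cytokine-treated negative control wells and 100% = positive control rescue; higher means more ATP so stronger rescue from cytokine killing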
GRIN3A LBD mod: modulates the human NR3A ligand-binding domain; Tm shift relative to glycine control, % at 25 µM; NR3A LBD differential scanning fluorimetry, Tm shift; 0% = protein alone, 100% = glycine-bound protein; hit rate 2.5% among 340,000; AID 1259313;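 active means melting temperature shift of at least 10% of the positive control shift, at one fixed dose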
MPTP block: blocks calcium-induced mitochondrial swelling | isolated mouse mitochondria, Ca2+ swelling absorbance, 30 min | inhibition, % at 10 µM | hit rate 1.4% among 360,000 | AID 602449;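 active means inhibition of 50% or more, scaled per plate between neutral and stimulator controls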;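 further: 0% = DMSO wells given calcium and 100% = 1 mM EGTA wells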
Mdm2 MdmX PPI: human Mdm2/MdmX binding inhibition. inhibition, % at 8 µM. SaOS-2 split-luciferase Mdm2/MdmX complementation, luminescence. hit rate 3% among 330,000. O15151+Q00987;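 active means inhibition of at least 50% at 8 µM in the primary screen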
Target sequence (O15151 whole entry, looked up): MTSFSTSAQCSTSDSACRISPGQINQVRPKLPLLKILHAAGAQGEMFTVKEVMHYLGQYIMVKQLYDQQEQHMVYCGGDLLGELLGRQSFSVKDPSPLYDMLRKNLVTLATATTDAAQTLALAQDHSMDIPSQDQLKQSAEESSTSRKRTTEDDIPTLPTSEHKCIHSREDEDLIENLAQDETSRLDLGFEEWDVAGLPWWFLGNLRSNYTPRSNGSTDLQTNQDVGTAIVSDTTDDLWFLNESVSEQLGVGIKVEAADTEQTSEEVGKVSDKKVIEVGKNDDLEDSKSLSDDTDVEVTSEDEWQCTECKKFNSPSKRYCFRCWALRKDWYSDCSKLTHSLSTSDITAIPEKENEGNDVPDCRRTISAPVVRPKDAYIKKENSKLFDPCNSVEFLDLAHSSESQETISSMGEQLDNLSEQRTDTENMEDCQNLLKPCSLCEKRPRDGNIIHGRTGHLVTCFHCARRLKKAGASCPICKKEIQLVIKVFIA
Target sequence (Q00987 whole entry, looked up): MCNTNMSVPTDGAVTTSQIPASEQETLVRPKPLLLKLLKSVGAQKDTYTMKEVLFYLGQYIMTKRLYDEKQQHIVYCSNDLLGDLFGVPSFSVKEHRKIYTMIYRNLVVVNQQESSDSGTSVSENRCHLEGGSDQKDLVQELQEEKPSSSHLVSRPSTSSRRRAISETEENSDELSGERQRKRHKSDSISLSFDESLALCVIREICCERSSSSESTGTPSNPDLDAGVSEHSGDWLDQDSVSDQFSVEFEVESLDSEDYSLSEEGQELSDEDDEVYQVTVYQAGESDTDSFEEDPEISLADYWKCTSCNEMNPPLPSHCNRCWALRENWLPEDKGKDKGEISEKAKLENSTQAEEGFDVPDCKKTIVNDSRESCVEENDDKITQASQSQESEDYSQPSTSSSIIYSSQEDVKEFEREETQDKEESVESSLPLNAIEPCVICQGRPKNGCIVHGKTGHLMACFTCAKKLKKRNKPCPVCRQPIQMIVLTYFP
SKKanGAS inh: blocks kanamycin growth of S. pyogenes SKKanGAS strain. hit rate 1.3% among 300,000. BacTiter-Glo, 6 h. inhibition, % at 7.5 µM;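 active means mean replicate score, as percent of positive control median, at least 50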;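 further: strain carries kanamycin resistance gene driven by streptokinase promoter and grows in 40 µg/ml kanamycin; loss of luminescence reflects streptokinase promoter inhibition or plain growth inhibition; 0% = median of DMSO wells and 100% = positive control at its reference dose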
CSC inhib: blocks cancer stem cells; cancer stem cell-like cells viability, luminescence; inhibition, % at 7.5 µM; hit rate 1.1% among 300,000; AID 2717; in the data active means inhibition above about 75%; tested in HMLE shEcad cells
The depositor's hits bear a star; . = no result given.

SMILES	Beta cell apopt	GRIN3A LBD mod	MPTP block	Mdm2 MdmX PPI	SKKanGAS inh	CSC inhib
CCOC(=O)Nc1cccc(Nc2ccccc2)c1	4	27*	3	12	3	-8
CC(Nc1nc(-c2ccccc2O)nc2ccccc12)c1ccccc1 (stereo not drawn)	8	22*	20	37	58*	59
CCOC(=O)/C(C#N)=C\c1ccc(OC)c(OC)c1	-6	0	1	19	-14	-7
O=C1COc2ccc(N3C(=O)C=CC3=O)cc2N1	1	.	.	19	-1	89*
Cc1ccc2c(COC(=O)CNC(=O)c3ccco3)cc(=O)oc2c1C	.	3	0	-7	.	.
COc1ccc(-c2nn(-c3ccccc3)cc2/C=N/NC(N)=S)cc1OC	9	19*	0	.	9	68
O=[N+]([O-])c1ccc(/C=C/c2ccc3cccc([N+](=O)[O-])c3n2)cc1	5	23*	-2	2	-1	8
CCOC(=O)Cn1c(=NC(=O)c2cc(-c3cccs3)nc3ccccc23)sc2cc(S(N)(=O)=O)ccc21	-2	26*	-2	32	19	32
CCCCS(=O)(=O)N1CCCC(C(=O)Oc2ccc(Cl)cc2)C1 (stereo not drawn)	-4	0	0	4	-1	3
O=c1/c(=C\c2cccc(O)c2)sc2nc(-c3ccccc3)c(-c3ccccc3)n12	10	3	10	5	70*	91*
C/C(=N\N1CCN(C2c3ccccc3-c3ccccc32)CC1)c1ccncc1	-4	15*	1	3	38	-18
Cc1nn2c(N3CCN(C(=O)c4ccco4)CC3)cc(C(C)(C)C)nc2c1-c1ccccc1	-5	-18	.	49	62*	12
CC1(C)COC(c2ccc3c(c2)OCO3)OC1	.	11*	-2	.	.	.
Cc1ccc(S(=O)(=O)Nc2cc(C(C)C)c(O)cc2C)cc1	2	1	6	6	1	17
CC(C)c1nnc(NC(=O)CCC(=O)NC2CC2)s1	.	1	-2	-24	0	-16
N#CCCN(C(=O)COC(=O)CCc1nc2ccccc2c(=O)[nH]1)c1ccccc1F	2	13*	0	12	.	.
Cc1ccc(-n2nc3ccc(NC(=O)c4ccc5c(c4)OCO5)cc3n2)cc1	4	13*	0	34	4	6
NC(=O)c1ccccc1NC(=O)CC12CC3CC(CC(Br)(C3)C1)C2	-4	-1	-2	-2	-3	-16
C#CCOCCOCCOCCNc1nc(N2CCN(C(=O)CCCCCCCCCCNC(=O)[C@H]([C@@H](C)CC)n3cc(CCCCCN)nn3)CC2)nc(N2CCN(C(=O)CCCCCCCCCCNC(=O)[C@H]([C@@H](C)CC)n3cc(CCCCN=C(N)N)nn3)CC2)n1	98*	.	-15	-20	.	-15
CN1CCN(CC(=O)Nc2ccccc2[N+](=O)[O-])CC1	.	3	0	16	2	.
O=S(=O)(c1ccccc1)N(CC(O)COc1ccccc1)c1ccccc1 (stereo not drawn)	-10	-1	3	-25	-1	-19
O=C(COC(=O)c1ccccc1)NCCCCc1ccccc1	.	.	0	.	.	.
CCCCn1c(NS(=O)(=O)c2ccc(C)cc2)c(S(=O)(=O)c2ccccc2)c2nc3ccccc3nc21	3	-3	7	.	45	108*
O=C(Nc1nc2ccccc2s1)C1CC(=O)N(c2ccc(Br)cc2)C1 (stereo not drawn)	-5	16*	21	16	22	5
CCOC(=O)CSc1nnc(Cc2ccccc2)n1-c1cccc(Cl)c1	3	733*	2	-3	-2	.
SMILES	Beta cell apopt	GRIN3A LBD mod	MPTP block	Mdm2 MdmX PPI	SKKanGAS inh	CSC inhib
CC1(c2ccc3ccccc3c2)NC(=O)N(CC(=O)NCC(C)(C)N2CCOCC2)C1=O (stereo not drawn)	0	17*	-3	9	28	0
CC(NC(=O)COC(=O)C1(C)CC1(Cl)Cl)c1ccccc1 (stereo not drawn)	4	0	-2	30	.	0
O=C(c1ccccc1F)N1CCN(c2cccc(C(F)(F)F)c2)CC1	0	-2	2	16	-3	-5
Cc1ccc(NS(=O)(=O)c2cccc(C(=O)NCc3ccccn3)c2)cc1	5	-1	1	8	-3	-12
COc1ccc(C(=O)NC(=S)Nc2cccc3ncccc23)cc1[N+](=O)[O-]	7	-1	-1	3	4	18
CCOc1ccc(NS(=O)(=O)c2cccc(C(=O)N(C)Cc3ccco3)c2)cc1	-2	2	-3	15	.	-8
CCOC(=O)Nc1ccc2c(CN(C)Cc3ccc(F)cc3)cc(=O)oc2c1	-2	14*	1	18	9	-7
COc1ccc(CCC(C)NC2CCCCCCC2)cc1 (stereo not drawn)	7	-1	1	-47	1	19
Cc1ccccc1NC(=O)Cc1nc(COC(=O)Cc2c(F)cccc2Cl)cs1	0	-3	-1	5	.	-19
COc1cccc(-c2cc(C(=O)Nc3cccc(O)c3)no2)c1	3	24*	0	-93	-17	.
Cc1cc(NC(=O)/C=C/c2ccc(Cl)cc2)no1	2	-2	1	-12	-2	78*
COc1ccc(OC)c(N2CC(O)=C(c3nc4ccccc4s3)C2=N)c1	-5	5	2	-4	19	14
Cc1sc2nc(-c3cccnc3)nc(Cl)c2c1-c1ccccc1	-6	4	2	-27	17	24
CCN(CC(=O)Nc1cc(Cl)ccc1C)C(=O)C1COc2ccccc2O1 (stereo not drawn)	-5	0	-3	6	.	-6
O=C(CSc1nnc(NC(=O)c2ccco2)s1)Nc1ccc(F)cc1F	2	4	1	22	27	-14
COc1cc(C(=O)Nc2c(C(=O)O)[nH]c3ccc(Br)cc23)cc(OC)c1OC	0	10*	0	-7	9	-18
NNC(=O)C(Cc1c[nH]c2ccccc12)NC(=O)c1ccccc1 (stereo not drawn)	2	2	0	11	3	-21
COc1ccc([C@H]2CC(=O)C=C(c3ccc(F)cc3OCc3ccccc3)C2)cc1	20	0	2	30	.	-1
O=C(NCc1ccc2c(c1)OCO2)c1nc(Cn2cc([N+](=O)[O-])cn2)no1	-9	0	-1	1	-17	6
O=C(N/C=C\n1cnc2cc(C(F)(F)F)ccc21)c1ccc([N+](=O)[O-])cc1	-4	-1	4	-14	-12	-1
CCCOc1ccc(F)cc1-c1cc(C(=O)NCc2ccccc2OC)[nH]n1	.	.	0	.	.	.

Screening data (PubChem)
